Results on 13 molecules are retold here after PubChem BioAssay (NCI).

Test systems include NCI-H23 lung; NCI-H226 lung; NCI-H322M lung; HOP-62 NSCLC; NCI-H460 lung; HOP-92 NSCLC; NCI-H522 lung; A549/ATCC NSCLC; 786-0 renal; COLO 205 colon.
Assay in all cases: NCI-60 one-dose screen, 48 h (100 = growth as untreated, 0 = no growth, -100 = all killed)
Common to all, as to conditions: 10 µM unless noted

The panel holds about 83,000 compounds, 20% with a hit somewhere; the sample as a whole holds those more often.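 For each line, cells grew in 96-well plates with the test compound present at a single concentration for 48 hours.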 Unmarked numbers belong to inactive results. The source made the active and inactive calls. Rule for the calls: active = growth percent below 10; inactive = the rest.

Turning to `CCCCCOC(=O)c1c(C)[nH]c(/C=C2\N=C(c3ccc[nH]3)C=C2OC)c1C`, the growth in the experiment with NCI-H23 lung is -59.1% (active); in the experiment on NCI-H226 lung it was -74.8% (active); in the experiment with NCI-H322M lung, -17.8% (active); in the experiment on HOP-62 NSCLC it was -17.8% (active); in the experiment with NCI-H460 lung, 4.97% (active); with HOP-92 NSCLC, -20.5% (active). In addition, the growth in the experiment with NCI-H522 lung was -56.7% (active); in the experiment on A549/ATCC NSCLC it was -1.61% (active); in the experiment with 786-0 renal it was -16.9% (active); in the experiment on COLO 205 colon, -88.2% (active).
As for `COc1cc2c(c(OC)c1OC)CCC(c1cccc(C(=O)Nc3ccc(C#N)cc3)c1)O2` (stereo not given), the growth in the experiment with NCI-H23 lung is 40.6%; in the experiment on NCI-H226 lung it was 33%; in the experiment on NCI-H322M lung, 77.4%; with HOP-62 NSCLC, 72.1%; in the experiment on NCI-H460 lung, 56.5%; with HOP-92 NSCLC, 52.3%. Also, the growth with NCI-H522 lung is 38.4%; in the experiment with A549/ATCC NSCLC, 50.9%; in the experiment on 786-0 renal it was 80.6%; in the experiment with COLO 205 colon, 84.8%.
Take `CCCCCCCCCc1ccc(OCCOCCOCCOCCOCCOCCOCCOCCOCCO)cc1`: the growth with NCI-H23 lung was 7.69% (active); in the experiment on NCI-H226 lung it was 17.3%; with NCI-H322M lung it was 57.3%; in the experiment with HOP-62 NSCLC, 128%; in the experiment with NCI-H460 lung it was 11.2%; with HOP-92 NSCLC, -9.71% (active). The growth in the experiment on NCI-H522 lung was -9.88% (active); in the experiment on A549/ATCC NSCLC it was 17.3%; in the experiment with 786-0 renal it was 27.4%; with COLO 205 colon it was 109%.
On to `O=C(C[C@]1(O)C(=O)Nc2ccccc21)c1cccc(C(F)(F)F)c1`, for which the growth in the experiment with NCI-H23 lung is 92.5%; with NCI-H226 lung, 86.3%; in the experiment with NCI-H322M lung it was 84.4%; in the experiment with HOP-62 NSCLC, 78.8%; with NCI-H460 lung, 97.4%; with HOP-92 NSCLC, 77.3%. Further, the growth is 87.1% in the experiment on NCI-H522 lung, 99.2% in the experiment on A549/ATCC NSCLC, 95.7% in the experiment on 786-0 renal and 89.5% in the experiment with COLO 205 colon.
For `C=CC[Se]C(=O)Cc1c(C)n(C(=O)c2ccc(Cl)cc2)c2ccc(OC)cc12`, the growth with NCI-H23 lung was -18.2% (active); in the experiment on NCI-H226 lung, -20.5% (active); with NCI-H322M lung it was -29.5% (active); in the experiment with HOP-62 NSCLC, -16.6% (active); in the experiment on NCI-H460 lung it was -6.72% (active); in the experiment with HOP-92 NSCLC it was -21.6% (active). For the same molecule, the growth in the experiment with NCI-H522 lung is 8.54% (active); with A549/ATCC NSCLC, -5.21% (active); in the experiment on 786-0 renal it was -50.5% (active); in the experiment with COLO 205 colon, -32.1% (active).
Consider `CCCCNCCCCCNc1cc(OC)cc2cccnc12`, for which the growth was 101% in the experiment on NCI-H23 lung; 96.5% in the experiment with NCI-H226 lung; 106% in the experiment with NCI-H322M lung; 88% in the experiment with HOP-62 NSCLC; 106% in the experiment with NCI-H460 lung; 49.2% in the experiment with HOP-92 NSCLC. The growth in the experiment with NCI-H522 lung is 94%; in the experiment with A549/ATCC NSCLC, 95.9%; in the experiment with 786-0 renal, 90.1%; with COLO 205 colon, 93.7%.
In the case of `CCOC(=O)n1cc(-c2nonc2-c2cn(C(=O)OCC)c3ccc(Br)cc23)c2ccccc21`, the growth was 67.9% in the experiment with NCI-H23 lung; 79.4% in the experiment on NCI-H226 lung; 70% in the experiment with NCI-H322M lung; 72.3% in the experiment on HOP-62 NSCLC; 81.6% with NCI-H460 lung; 63.2% with HOP-92 NSCLC. For the same molecule, the growth in the experiment with NCI-H522 lung was 70.6%; in the experiment with A549/ATCC NSCLC, 74.4%; in the experiment with 786-0 renal, 90.6%; in the experiment on COLO 205 colon, 84.2%.
For `Cn1cc(-c2csc(-c3cn(C(=O)OC(C)(C)C)c4ccc(Br)cc34)n2)c2ccnc(Cl)c21`, the growth with NCI-H23 lung is 81.7%; in the experiment on NCI-H226 lung, 73.3%; in the experiment on NCI-H322M lung, 85.3%; in the experiment with HOP-62 NSCLC it was 68.5%; in the experiment on NCI-H460 lung it was 68.7%; in the experiment with HOP-92 NSCLC it was 58.8%. The growth in the experiment with NCI-H522 lung is 66.7%; in the experiment on A549/ATCC NSCLC, 70.3%; in the experiment with 786-0 renal it was 74.7%; with COLO 205 colon, 90.9%.
Consider `O=C(O)c1cn(C2CC2)c2cc(N3CCN(C(=O)N(c4ccccc4)c4nc(-c5ccccc5)cs4)CC3)c(F)cc2c1=O`, for which the growth with NCI-H23 lung is -3.61% (active); with NCI-H226 lung, 4.84% (active); in the experiment with NCI-H322M lung, 2.44% (active); with HOP-62 NSCLC it was -1.15% (active); in the experiment with NCI-H460 lung it was 2.93% (active); in the experiment with HOP-92 NSCLC, -25% (active). Moreover, the growth was -25% (active) with NCI-H522 lung, 9.6% (active) with A549/ATCC NSCLC, 4.01% (active) in the experiment on 786-0 renal and -20.6% (active) with COLO 205 colon.
As to `O=[N+]([O-])c1cccc(-c2nc3cc4nc5ccccc5[nH]c4cc3n2)c1`, the growth in the experiment with NCI-H23 lung was 90.1%; in the experiment on NCI-H226 lung it was 105%; in the experiment with NCI-H322M lung, 97.7%; in the experiment with HOP-62 NSCLC, 95.7%; with NCI-H460 lung, 112%; with HOP-92 NSCLC it was 113%. For the same molecule, the growth with NCI-H522 lung was 92.6%; with A549/ATCC NSCLC, 92.6%; with 786-0 renal, 91.9%; with COLO 205 colon, 114%.
On to `Cc1ccc(-c2nc(N3CCCNCC3)c3oc(-c4ccc(C)cc4)nc3n2)cc1`, for which the growth was 91.1% in the experiment on NCI-H23 lung; 101% in the experiment on NCI-H226 lung; 16.5% in the experiment with NCI-H322M lung; 71.8% with HOP-62 NSCLC; -37.5% (active) in the experiment with NCI-H460 lung; 60.9% in the experiment on HOP-92 NSCLC. In addition, the growth with NCI-H522 lung is 65%; with A549/ATCC NSCLC it was -62.3% (active); with 786-0 renal, -96.2% (active); in the experiment with COLO 205 colon it was -71.6% (active).
`COc1ccc(C(O)c2cc3c(N)c(C(=O)Nc4cccc(Br)c4)sc3nc2C)cc1` (stereo not given): the growth is 21.9% in the experiment on NCI-H23 lung; 3.81% (active) in the experiment on NCI-H226 lung; 45.9% with NCI-H322M lung; 24.3% in the experiment on HOP-62 NSCLC; 0.823% (active) with NCI-H460 lung; 24.7% in the experiment on HOP-92 NSCLC. For the same molecule, the growth in the experiment on NCI-H522 lung is 9.45% (active); in the experiment on A549/ATCC NSCLC it was 11.2%; with 786-0 renal, 15.3%; in the experiment with COLO 205 colon, -25% (active).
As for `COC(=O)c1c2c(c(C)[n+]([O-])c1C)C(=O)C(NCc1cccc(OC)c1)=CC2=O`, the growth in the experiment on NCI-H23 lung is 25.4%; with NCI-H226 lung it was 83.2%; with NCI-H322M lung it was 22.6%; with HOP-62 NSCLC, 53.2%; in the experiment with NCI-H460 lung, 14.6%; in the experiment with HOP-92 NSCLC, 54.5%. The growth in the experiment on NCI-H522 lung is 10.8%; with A549/ATCC NSCLC it was 12.9%; with 786-0 renal, 54.3%; in the experiment with COLO 205 colon, -63.4% (active).
